This is an account of results in PubChem BioAssay.

Active and inactive are the calls of the source. Unless noted, the rule behind the calls is not given here.

Assay [1] has as its system Wnt5a (protein binding on small-molecule microarray). Put plainly: small molecules binding Wnt5a protein – biophysical, small-molecule microarray, 635/667 nm fluorescence, primary screen (AID 1142).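 Note: fluorescence read at 667 nm with signal to noise per printed feature.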 The following applies: 635 nm fluorescence, higher = more signal.
The nature of assay [2]: ATP-based viability of Huh7 replicon cells – cell-based, CellTiter-Glo luminescence, basal, 48 h, cytotoxicity control for HCV replication inhibitor project, primary screen (AID 1143).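 Note: Huh7 hepatoma cells carrying a hepatitis C replication reporter with no stimulus; test concentration not given here.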 The following applies: higher = more signal, called active from +8 up or from −8 down. On the technique in general: Replicon systems follow genome replication, usually without infectious particles.

A short description of assay [3]: Pseudomonas biofilm growth suppression – PAO1 strain, BacTiter-Glo luminescence, LB-PBS, primary screen (AID 1144). The conditions noted are these: P. aeruginosa PAO1 biofilm, 12 h, higher = more signal.
Assay [4] is described as follows: basal CRE-LacZ reporter activity in PC12 – cell-based, unstimulated, primary screen (AID 1145). The following applies: no forskolin, luminescence, 4.5 h, higher = more signal, called active from +8 up or from −8 down.
The nature of assay [5]: forskolin-driven CRE-LacZ activity in PC12 – cell-based, CRE-LacZ reporter, forskolin-stimulated, primary screen (AID 1146).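 Note: PC12 cells with 6xCRE LacZ reporter stimulated by forskolin 10 µM; beta-galactosidase reporter signal reflecting CREB driven transcription.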 The conditions noted are these: luminescence, 4.5 h, higher = more signal, called active from +8 up or from −8 down.
In assay [6] the target is Streptavidin (Streptomyces avidinii) (UniProt P22629). Put plainly: compounds binding control protein streptavidin – biophysical, small-molecule microarray, 635/667 nm fluorescence, artefact control for SMM compound annotation, primary screen (AID 1147).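 Note: signal reflects streptavidin binding to arrayed compounds as a control protein.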 The conditions noted are these: higher = more signal.
The nature of assay [7]: probe aInhba binding on compound microarray – biochemical, small-molecule microarray, 635/667 nm fluorescence, primary screen (AID 1148).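 Note: score merges 667nm spot fluorescence with signal-to-noise for antibody binding to printed compounds.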 The following applies: higher = more signal.
In assay [8] the target is Torsin-1A (Homo sapiens) (UniProt O14656). Put plainly: TOR1A wild-type binding on microarray – cell lysate, small-molecule microarray, lysate, 635/667 nm, primary screen (AID 1149). The following applies: COS7 hTOR1A-WT lysate, 635 nm fluorescence, higher = more signal.
The target is the same in assay [9]. Put plainly: torsin A mutant lysate binding on microarrays – cell lysate, small-molecule microarray, COS7 lysate, 635/667 nm fluorescence, primary screen (AID 1150).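 Note: score pools 667 nm emission and signal to noise measuring lysate protein binding.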 The conditions noted are these: COS7 hTOR1A mutant lysate, 635 nm fluorescence, higher = more signal.
The subject of assay [10] is Sonic hedgehog protein (Shh). Put plainly: Sonic hedgehog microarray binding compounds – biochemical, small-molecule microarray, 635/667 nm fluorescence, primary screen (AID 1151).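 Note: Shh protein binding to compounds spotted on small-molecule microarray slides; score combines spot fluorescence intensity with signal-to-noise across triplicate slides.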 The conditions noted are these: 635 nm fluorescence, higher = more signal.

Chain of Torsin-1A (Homo sapiens) (O14656 whole entry, looked up): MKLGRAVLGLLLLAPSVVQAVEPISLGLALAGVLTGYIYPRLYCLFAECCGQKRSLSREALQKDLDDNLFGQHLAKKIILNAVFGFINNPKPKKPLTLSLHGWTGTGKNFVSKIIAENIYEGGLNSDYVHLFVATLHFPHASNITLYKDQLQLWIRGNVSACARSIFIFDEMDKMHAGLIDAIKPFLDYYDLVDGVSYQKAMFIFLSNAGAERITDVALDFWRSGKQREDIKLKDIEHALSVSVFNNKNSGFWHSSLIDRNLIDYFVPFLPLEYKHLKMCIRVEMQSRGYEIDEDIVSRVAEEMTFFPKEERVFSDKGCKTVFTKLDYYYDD
Chain of Streptavidin (Streptomyces avidinii) (P22629 whole entry, looked up): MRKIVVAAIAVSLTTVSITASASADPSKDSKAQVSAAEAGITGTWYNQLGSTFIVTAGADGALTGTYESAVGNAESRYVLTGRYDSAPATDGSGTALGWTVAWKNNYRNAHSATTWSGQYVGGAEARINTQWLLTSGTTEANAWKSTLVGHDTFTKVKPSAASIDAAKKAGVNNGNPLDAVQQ

On to `O=C(Cc1ccccc1)[C@H]1C2C=CCCC(c3ccccc3)=C2CN1Cc1ccccc1` (stereo not given in full), for which the composite z-score is 0.0277 in [1]; -0.144 in [6]; -0.0494 in assay [7]; 0.219 with Torsin-1A (Homo sapiens) [8]; -0.412 with Torsin-1A (Homo sapiens) [9]; 0.0701 in assay [10]. In addition, the z-score in assay [2] was -0.408 (inactive); in [3] it was -0.886 (inactive); in assay [4], 4.3 (inactive); in assay [5] it was -0.0521 (inactive).
As for `CC[C@@H]1C=C(C(=O)O)[C@H](c2ccccc2)N1S(=O)(=O)c1ccc(C)cc1`, the composite z-score in assay [1] was 0.0651; in assay [6], 0.0128; in assay [7], -0.197; with Torsin-1A (Homo sapiens) [8] it was 0.474; with Torsin-1A (Homo sapiens) [9] it was 0.518; in assay [10] it was -0.313. The z-score in [2] was -0.272 (inactive); in [3] it was 0.853 (inactive); in [4] it was -0.676 (inactive); in assay [5], -0.0818 (inactive).
For `O=C1O[C@@H](c2ccccc2)[C@@H](c2ccccc2)N2[C@@H](c3ccc(OCCO)cc3)[C@]3(C(=O)Nc4ccc(C#CC5=CCCCC5)cc43)[C@@H](C(=O)NC[C@H](O)c3ccccc3)[C@H]12`, the composite z-score in assay [1] came to 0.771; in assay [6] it was 1.5; in assay [7], 0.853; with Torsin-1A (Homo sapiens) [8], 0.411; in the assay with Torsin-1A (Homo sapiens) [9], 1.01; in assay [10], 1.38. The z-score in [2] is -3.51 (inactive); in [3], -0.209 (inactive); in assay [4] it was -0.329 (inactive); in assay [5], -0.239 (inactive).
As for `CCOC(=O)C[C@H]1[C@H](OC(=O)c2ccc(-c3ccccc3)cc2)[C@@H](NC(=O)CC(C)C)c2cc(OCCCO)ccc2N1C(=O)c1ccc2ccccc2n1`, the composite z-score in assay [1] is -0.0361; in [6], 1.31; in assay [7] it was -0.0259; with Torsin-1A (Homo sapiens) [8], 0.0908; with Torsin-1A (Homo sapiens) [9], 0.31; in [10], 0.637. The z-score in [2] is -0.0042 (inactive); in assay [3], -0.453 (inactive); in assay [4], 1.04 (inactive); in [5] it was -0.428 (inactive).
Consider `COCCCNC(=O)[C@@]1(CCC(=O)OC(C)(C)C)N=C(c2ccc(OCCCO)cc2)O[C@H]1c1ccccc1N=[N+]=[N-]`, for which the composite z-score in assay [1] was 0.573; in [6], 2.07; in assay [7], 0.545; with Torsin-1A (Homo sapiens) [8], 0.786; in the assay with Torsin-1A (Homo sapiens) [9], 1.04; in assay [10], -0.341. Also, the z-score is -0.61 (inactive) in assay [2], 0.199 (inactive) in assay [3], 0.456 (inactive) in assay [4] and -1.71 (inactive) in [5].
Take `CO[C@H]1O[C@H](CO)[C@@H](OC(=O)Nc2ccccc2)[C@H](OC(=O)c2cc3ccccc3[nH]2)[C@H]1OC(=O)c1cc2ccccc2[nH]1`: the composite z-score in assay [1] was 0.411; in [6], -0.265; in [7], 0.0636; in the assay with Torsin-1A (Homo sapiens) [8] it was 0.289; in the assay with Torsin-1A (Homo sapiens) [9] it was 0.311; in assay [10], 1.3. Moreover, the z-score is -4.49 (inactive) in assay [2], -0.735 (inactive) in assay [3], -0.211 (inactive) in assay [4] and -0.331 (inactive) in assay [5].
`CCCCCN1CC=CC23O[C@@H]4/C=C\CCC(C)OC(=O)C4[C@H]2C(=O)N(C(CO)C(C)C)[C@@H]3C1=O` (stereo not given in full): the composite z-score in assay [1] is -0.236; in [6], -0.282; in assay [7], -0.101; with Torsin-1A (Homo sapiens) [8], -1.36; with Torsin-1A (Homo sapiens) [9] it was -0.303; in assay [10], 0.866. For the same compound, the z-score in assay [2] was 0.209 (inactive); in assay [3], -1.34 (inactive); in assay [4], -1.58 (inactive); in [5] it was -0.601 (inactive).
As to `COc1cccc(C)c1NC(=O)O[C@H]1[C@H](OC(=O)Nc2ccccc2-c2ccccc2)[C@H](OC(=O)Nc2ccccc2-c2ccccc2)[C@@H](OC)O[C@@H]1CO`, the composite z-score was 0.63 in assay [1]; 1.26 in assay [6]; 0.0128 in assay [7]; 0.561 with Torsin-1A (Homo sapiens) [8]; 0.455 with Torsin-1A (Homo sapiens) [9]; 1.39 in assay [10]. Besides, the z-score in [2] was -3.45 (inactive); in assay [3], 1.14 (inactive); in [4], -0.207 (inactive); in [5], -0.433 (inactive).
Consider `CO[C@H]1O[C@H](CO)[C@@H](OC(=O)CCc2ccccc2)[C@@H]2OC(=O)[C@@H](Cc3ccccc3)C/C=C/C[C@H](Cc3ccccc3)C(=O)O[C@@H]12`, for which the composite z-score in [1] is 0.411; in assay [6] it was 0.29; in assay [7], -0.315; in the assay with Torsin-1A (Homo sapiens) [8], -0.293; in the assay with Torsin-1A (Homo sapiens) [9] it was 0.169; in assay [10], 0.476. Further, the z-score in assay [2] was -2.33 (inactive); in assay [3], -0.605 (inactive); in assay [4], -0.655 (inactive); in assay [5], -0.43 (inactive).
With `COC(=O)C/C=C/C[C@]1(O)C(=O)N(C)c2ccccc21`, the composite z-score in [1] was 0.0325; in assay [6] it was -0.373; in [7], -0.104; with Torsin-1A (Homo sapiens) [8] it was 0.325; in the assay with Torsin-1A (Homo sapiens) [9] it was 0.582; in assay [10], 0.775. In addition, the z-score in [2] was -1.2 (inactive); in [3], -0.716 (inactive); in assay [4], 1.04 (inactive); in assay [5], -1.55 (inactive).
Regarding `COC(=O)[C@@]1(Cc2ccc(OC)cc2)[C@H]2c3cc(C(=O)N4CCCC4)n(CCc4c[nH]c5ccc(OC)cc45)c3C[C@H]2CN1C(=O)c1ccccc1`, the composite z-score in assay [1] was 0.411; in assay [6] it was 1.5; in assay [7] it was 0.35; in the assay with Torsin-1A (Homo sapiens) [8], -0.0701; with Torsin-1A (Homo sapiens) [9], 0.327; in assay [10], -0.565. The z-score is -3.16 (inactive) in [2], 0.717 (inactive) in assay [3], 0.201 (inactive) in assay [4] and -0.715 (inactive) in assay [5].
Take `COc1ccc([Si](C)(C)[C@@H]2[C@@H](CCO)O[C@]3(C(=O)N(Cc4cccc(NC(=O)[C@H](C)O)c4)c4ccccc43)[C@H]2C)cc1`: the composite z-score was 0.736 in [1]; 0.887 in [6]; -0.128 in [7]; 0.23 with Torsin-1A (Homo sapiens) [8]; 0.97 in the assay with Torsin-1A (Homo sapiens) [9]; 0.533 in assay [10]. Also, the z-score in assay [2] is -8.02 (active); in assay [3], -1.07 (inactive); in assay [4], 10.2 (active); in assay [5], -1.88 (inactive).
Consider `COc1cc2c(cc1O)C(C1CC1)N(Cc1cccc(OC(F)(F)F)c1)CC2` (stereo not given), for which the composite z-score was 0.0616 in assay [1]; -0.41 in assay [6]; -0.285 in assay [7]; -0.0876 with Torsin-1A (Homo sapiens) [8]; 0.315 in the assay with Torsin-1A (Homo sapiens) [9]; 0.908 in [10]. The z-score in assay [2] was -3.88 (inactive); in [3], 0.73 (inactive); in [4], -0.581 (inactive); in assay [5] it was 0.0388 (inactive).
On to `CC(C)N1CC=CC23O[C@@H]4C=CCCOC(=O)C4[C@H]2C(=O)N(CCCO)[C@@H]3C1=O` (stereo not given in full), for which the composite z-score is -0.352 in assay [1]; -0.912 in [6]; -0.0933 in assay [7]; -1.02 with Torsin-1A (Homo sapiens) [8]; -0.457 with Torsin-1A (Homo sapiens) [9]; 0.403 in [10]. In addition, the z-score in [2] is -2.89 (inactive); in [3], -0.614 (inactive); in assay [4] it was -0.749 (inactive); in assay [5] it was -0.313 (inactive).
In the case of `CCCCC(CC)C(O)C1C=CC2C(=O)N(c3ccccc3)C(=O)C2N1Nc1ccccc1F` (stereo not given), the composite z-score in assay [1] was 0.507; in [6], 0.0844; in assay [7], -0.128; with Torsin-1A (Homo sapiens) [8], 0.136; with Torsin-1A (Homo sapiens) [9], 0.663; in assay [10], -0.045. Besides, the z-score in assay [2] was -2.32 (inactive); in assay [3] it was -0.786 (inactive); in [4], -0.433 (inactive); in assay [5] it was -0.208 (inactive).
As to `O=C1OCCC=C[C@H]2OC34C=CCN(c5ccc6ccccc6c5)C(=O)[C@H]3N(CCCO)C(=O)[C@@H]4C12` (stereo not given in full), the composite z-score in [1] was -1.2; in [6] it was -1.16; in [7], -0.239; in the assay with Torsin-1A (Homo sapiens) [8], -1.44; with Torsin-1A (Homo sapiens) [9] it was -1.79; in [10], -1.93. Further, the z-score in assay [2] was -2.26 (inactive); in [3], -0.633 (inactive); in assay [4] it was -0.0778 (inactive); in assay [5], -0.301 (inactive).
For `CCCCCN1CC=CC23O[C@@H]4/C=C\CCCOC(=O)C4[C@H]2C(=O)N(C(C)CO)[C@@H]3C1=O` (stereo not given in full), the composite z-score was -0.917 in [1]; -0.783 in assay [6]; -0.128 in assay [7]; -3.18 with Torsin-1A (Homo sapiens) [8]; -2.48 in the assay with Torsin-1A (Homo sapiens) [9]; 0.0074 in assay [10]. For the same compound, the z-score was 0.194 (inactive) in [2], -1.24 (inactive) in assay [3], -1.43 (inactive) in [4] and -1.24 (inactive) in assay [5].
